# Source: PubChem BioAssay (National Center for Advancing Translational Sciences (NCATS))
# Compounds with a hit are over-represented: about 6.8% of the library has one in this group of screens.
# PTAP TSG101 blk – qHTS Assay for Iinhibitors of HIV-1 Budding by Blocking the Interaction of PTAP/TSG101 | Fluorescence polarization, FITC-PTAP peptide / Tsg101 binding | Potency, µM (doses to about 115 µM), for the others: at the top dose activity change, negative = inhibition, actives largely listed as inhibitors | 340,000 tested, under 10 active; active means well fitted inhibition curve with a large enough effect in the main read-out, with a control signal flat, not every such curve was filed as active; inconclusive means small, poorly fitted or top-dose-only effect, or effect the other way, or a change in a side signal; inactive means no such curve, though single readings can be large or run the other way; further: % of control where 0% means no effect
# Target sequence (Q99816 whole entry, looked up): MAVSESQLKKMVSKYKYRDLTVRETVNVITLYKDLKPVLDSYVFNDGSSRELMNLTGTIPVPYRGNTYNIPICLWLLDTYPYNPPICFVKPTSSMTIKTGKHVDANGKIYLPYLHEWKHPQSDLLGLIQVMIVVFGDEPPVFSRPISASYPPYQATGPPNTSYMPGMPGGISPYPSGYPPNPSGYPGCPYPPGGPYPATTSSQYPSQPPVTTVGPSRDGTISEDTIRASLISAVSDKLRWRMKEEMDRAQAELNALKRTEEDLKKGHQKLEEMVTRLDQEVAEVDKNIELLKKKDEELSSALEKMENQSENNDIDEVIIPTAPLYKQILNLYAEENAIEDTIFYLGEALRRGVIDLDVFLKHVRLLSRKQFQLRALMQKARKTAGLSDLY
#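 Tsg101 binding domain (10 uM final) was mixed with compound and a FITC-labeled PTAP peptide (50 nM final) in HEPES pH 7.5 buffer with NaCl, Tween 20, EDTA and TCEP; fluorescence polarization was read after 20 min at r.t.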
# PINK1 modulator – A Quantitative High throughput Screen to Identify Chemical Modulators of PINK1 Expression. PINK1 immunofluorescence, high-content cytometry, 24 h. Potency, µM (titrated, usually from 76.6 µM), without a hit: top-dose activation (PINK1 increase), actives largely listed as activators. 410,000 compounds, 0.2% hits. AID 624263, 2012; active means well fitted activation curve with a large enough effect; inconclusive means small, poorly fitted or top-dose-only effect; cell line not stated here; further: % of control where 0% means no effect; nearly all actives have a fitted effect of over 65% in size
#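 Stable cell line, 250 cells/well, 12 h attachment; compounds pinned at 5 concentrations, 24 h; CCCP control. Fixed with nuclear dye, primary antibodies 12 h at 10 degrees C, secondary plus cell stain; laser-scanning cytometer read.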
# MCF10A rereplic – A quantitative high throughput screen for small molecules that induce DNA re-replication in MCF 10a normal breast cells | MCF 10A DNA re-replication, Hoechst nuclear intensity, 48 h | Potency, µM (doses to about 46.1 µM), without a hit: top-dose activity, positive = re-replication, actives largely listed as activators | AID 624296, 2012 | 350,000 compounds, 2.9% hits; further: % of control where 0% means no effect; nearly all actives have a fitted effect of over 50% in size
# KB-V1 MDR tox – qHTS assay for MDR1-selective chemotherapeutics: Primary screen using the drug-selected MDR subline cells KB-V1. KB-V1 MDR cells viability, CellTiter-Glo, 72 h. Potency, µM (series often up to 46.1 µM), most hits filed as cytotoxic. 400,000 compounds, 3.4% hits. AID 1347076, 2019; further: on the % scale 0 is the no-effect control and ±100 the full control effect; nearly all actives have a fitted effect of over 60% in size
#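 Drug-selected KB-V1 cells, grown in DMEM lacking phenol red with 10% FBS, receive compound titrations; after three days at 37 degrees C, surviving cell ATP is quantified by CellTiter-Glo luminescence and responses normalized and curve-fitted.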
# SW480 rereplic – A quantitative high throughput screen for small molecules that induce DNA re-replication in SW480 colon adenocarcinoma cells; SW480 DNA re-replication, Hoechst DNA content imaging, 48 h; Potency, µM (titrated, usually from 46.1 µM), without a hit: at the highest dose re-replication activation, actives largely listed as activators; 340,000 compounds, 1.8% hits; further: % of control where 0% means no effect; nearly all actives have a fitted effect of over 55% in size
#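 Compounds, transferred as 23 nL by pin tool, were incubated with cells for 48 hr; DNA content per nucleus was then quantified by Hoechst staining and fluorescence plate imaging.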
# KB-3-1 cytotox – qHTS assay for MDR1-selective chemotherapeutics: Primary screen using the parental adenocarcinoma cell KB-3-1; KB-3-1 viability, CellTiter-Glo ATP luminescence, 72 h; Potency, µM (series often up to 46.1 µM), usual class: cytotoxic; 400,000 compounds, 1.4% hits; AID 1347075, 2019; further: on the % scale 0 is the no-effect control and ±100 the full control effect; nearly all actives have a fitted effect of over 60% in size
#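 KB-3-1 cells, DMEM (no phenol red) + 10% FBS; compound by pin transfer, 72 h, 37 °C. Readout: CellTiter-Glo luminescence after 10 min. Data normalized, curve-fitted.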
# * = called active by the depositor; i = inactive; u = inconclusive; x = no result shown; [ ] = remark or other dose. Unless noted, the call rests on the fitted dose curve; in most records, active means well fitted curve in the direction sought with a large enough effect; inconclusive means small, poorly fitted or top-dose-only effect, or another doubt; inactive means no such curve, though single readings can be large; an effect the other way counts as inactive or inconclusive. Potency means the concentration at half of the fitted maximal effect.
SMILES,PTAP TSG101 blk,PINK1 modulator,MCF10A rereplic,KB-V1 MDR tox,SW480 rereplic,KB-3-1 cytotox
Cc1c(C(=O)OCCOC(C)C)[nH]c2c1C(=O)CC(c1ccco1)C2 (stereo not drawn),-1%,5%,u,0.46µM*,1.5µM*,0.52µM*
Cc1ccnc2c(N)cccc12,x,x,x,i,x,u
Cc1cccc(NS(=O)(=O)c2ccc(-c3cnc(C4CC4)o3)cc2)c1C,-2%,-1%,u,u,u,0.18µM*
COc1ccccc1C(=O)Nc1ccc2c(c1)nc(CCNC(=O)c1ccccc1)n2C,-5%,10%,6.5µM*,u,13µM*,u
O=C(NC1CC1)c1ccc(S(=O)(=O)NCC2CCCCC2)cc1,1%,2%[38.3 µM],5.8µM*,i,0%,i
O=C(NCCN1CCOCC1)c1ccncc1,-1%,-2%,-1%,i,1%,i
Cc1cc(-c2ccnc(-n3ncc(C(=O)NCC4CCCO4)c3C3CC3)n2)c(C)s1 (stereo not drawn),x,5%,x,x,x,x
CN[C@H](C)CCC=C(C)C,x,0%,24µM*,i,3%,i
c1ccc(OCCOc2cccc3cccnc23)cc1,-7%,4%,20%,i,-2%,i
COc1ccc(C2CC(=O)c3cnn(-c4nc(C)cc(C)n4)c3C2)cc1 (stereo not drawn),5%,8%,0.82µM*,u,u,i
COc1cc(Cl)c(C)cc1NC(=O)c1cnc(N2CCOCC2)c2ccccc12,x,3%,x,i,x,u
COc1ccc(-c2ccc3c(c2)S(=O)(=O)c2cccc(C(=O)N4CCN(C5CCCCC5)CC4)c2C3=O)cc1OC,0%,2%,21µM*,i,21µM*,i
CCC1COCCS(=O)(=O)N1Cc1ccc(C)cc1 (stereo not drawn),0%,0%,5%,i,-7%,i
CCCCn1c(-c2cccnc2)nc2cc3[nH]c(=O)c(C(C)C)nc3cc21,3%,1%,21%,i,-4%,u
O=C(CSc1cn(CC(=O)N2CCCCC2)c2ccccc12)NCc1ccccc1,x,-1%,x,x,x,x
C=CCNC(=O)c1ccc(N(Cc2ccc(Cl)cc2)S(C)(=O)=O)cc1,-9%,0%,7%,i,-2%,i
CN(C)c1ccc(C(=O)c2ccc(N(C)C)c3ccccc23)cc1,4%,1%,0.21µM*,u,0.41µM*,0.092µM*
COc1ccc(NC(=O)CC2C(=O)N(c3ccc(Cl)cc3)C(=S)N2CCc2ccccn2)cc1 (stereo not drawn),-1%,28µM*,u,u,u,u
COc1ccc(OC)c(/C=C/c2nc3ccccc3nc2C)c1,x,x,x,u,x,i
Cc1ccc(S(=O)(=O)NC(=NC(C)C)c2ccccc2)cc1,-10%,1%,0.52µM*,u,u,i
CCCCn1nc(C(=O)N(C)CC(=O)Nc2ccc(F)c(F)c2F)ccc1=O,-1%,-2%,-6%,15µM*,-6%,i
CCc1nc2ccc(C(=O)NCc3ccccc3OC)cn2c1N(CC)Cc1cccc(Br)c1,x,1%,x,16µM*,x,u
O=C(CCCOc1ccc(Cl)cc1Cl)NCCCn1ccnc1,-2%,1%,1%,i,-5%,i
